According to PubChem BioAssay (EPA / NIEHS):
Results filed as inconclusive are left out. Calls of active or inactive are those of the source. The calls were made as follows, unless noted: active = hit-call score of the fitted dose curve at least 0.9, where 1 is the maximum; inactive = score below 0.9.

Assays:
[1] = target: Nucleoli Translocation, AR (gene 367) (UniProt P10275); assay: UPITT_HCI_U2OS_AR_TIF2_Nucleoli_Antagonist: University of Pittsburgh U2OS Androgen Receptor-Transcriptional Intermediary Factor 2 (AR-TIF2) Antagonism High Content Imaging Assay for Nucleoli Translocation (AID 2283997; active = hit-call score of the fitted dose curve at least 0.9, where 1 is the maximum)
Procedure, shortened: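 U2OS cells co-expressing red-fluorescent-tagged human AR and green-fluorescent-tagged TIF2, imaged by high-content microscopy for nucleolar red fluorescence. Antagonist mode against DHT; primary screen at 20 uM final (0.2% DMSO).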

[2] = target: Nucleoli Translocation, AR (gene 367) (UniProt P10275); assay: UPITT_HCI_U2OS_AR_TIF2_Nucleoli_Agonist: University of Pittsburgh U2OS Androgen Receptor-Transcriptional Intermediary Factor 2 (AR-TIF2) Agonism High Content Imaging Assay for Nucleoli Translocation (AID 2283998; active = hit-call score of the fitted dose curve at least 0.9, where 1 is the maximum)
Procedure, shortened: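 Red-tagged human androgen receptor co-expressed with GFP-tagged TIF2 serves as the binding reporter. Primary testing used 20 uM final (0.2% DMSO); follow-up dose response covered 0.195 to 50 uM final (0.5% DMSO).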

[3] = target: Ratio of Nucleoli Translocation and Cytoplasm, AR (gene 367) (UniProt P10275); assay: UPITT_HCI_U2OS_AR_TIF2_Nucleoli_Cytoplasm_Ratio_Antagonist: University of Pittsburgh U2OS Androgen Receptor-Transcriptional Intermediary Factor 2 (AR-TIF2) Antagonism High Content Imaging Assay for Ratio of Nucleoli Translocation and Cytoplasm (AID 2283999; active = hit-call score of the fitted dose curve at least 0.9, where 1 is the maximum;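 also: antagonists lower the DHT-driven ratio of nucleolar to cytoplasmic red signal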)
Procedure, shortened: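 High-content imaging quantifies the red nucleolar:cytoplasmic fluorescence ratio in U2OS cells with AR-RFP and TIF2-GFP. Final concentrations are 20 uM (screen) or 0.195–50 uM (dose response), analysed against DHT as baseline.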

[4] = target: Ratio of Nucleoli Translocation and Cytoplasm, AR (gene 367) (UniProt P10275); assay: UPITT_HCI_U2OS_AR_TIF2_Nucleoli_Cytoplasm_Ratio_Agonist: University of Pittsburgh U2OS Androgen Receptor-Transcriptional Intermediary Factor 2 (AR-TIF2) Agonism High Content Imaging Assay for Ratio of Nucleoli Translocation and Cytoplasm (AID 2284000; active = hit-call score of the fitted dose curve at least 0.9, where 1 is the maximum;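 also: hits raise the red nucleolar to cytoplasm ratio above vehicle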)
Procedure, shortened: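 U2OS cells expressing RFP-tagged human AR and GFP-tagged TIF2; high-content imaging ratio of nucleolar to cytoplasmic red fluorescence, fitted as gain of signal vs DMSO. Single point at 20 uM final (0.2% DMSO); concentration-response 0.195-50 uM final (0.5% DMSO).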

[5] = CCTE_Harrill_HTTr_Viability_MCF7: CCTE's 6-hour Cell Viability Assessment for the High-Throughput Transcriptomics (HTTr) Platform, in MCF-7 cells cultured in DMEM + 10% fetal bovine serum, Harrill Lab (AID 2284010)
Procedure, shortened: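 Viability measured through PI dye exclusion by high-content imaging at 6 h post-dosing.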

[6] = CCTE_Harrill_HTTr_Apoptosis_MCF7: CCTE's 6-hour Apoptosis Assessment for the High-Throughput Transcriptomics (HTTr) Platform, in MCF-7 cells cultured in DMEM + 10% fetal bovine serum, Harrill Lab (AID 2284011)
Procedure, shortened: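 Cells are dosed with test chemicals at eight concentrations and imaged 6 hours later for caspase-3/7 activity using a green fluorogenic detection reagent. Activity is fitted in both directions against DMSO controls.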

[7] = CCTE_Harrill_HTTr_CellCount_MCF7: CCTE's Cell Proliferation Assessment for the High-Throughput Transcriptomics (HTTr) Platform, Harrill Lab (AID 2284012; active = hit-call score of the fitted dose curve at least 0.9, where 1 is the maximum;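 also: count of Hoechst-stained nuclei per well by high-content imaging in MCF-7 cells; cells exposed to compound for six hours; intended direction is loss of nuclei count meaning fewer cells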)
Procedure, shortened: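 Nuclei counting (Hoechst, high content imaging) in MCF-7 after a 6 h treatment at eight concentrations. Activity fitted bidirectionally, DMSO as negative control.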

[8] = tested on: DIO1 (gene 1733); assay: CCTE_GLTED_hDIO1: CCTE's human Deiodinase 1 (DIO1) Inhibition Assay, Great Lakes Toxicology and Ecology Division (GLTED) Lab (AID 2283987; active = hit-call score of the fitted dose curve at least 0.9, where 1 is the maximum;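 also: isolated human DIO1 enzyme in a cell-free setup rather than cells; enzyme activity read as free iodide liberated from substrate via Sandell-Kolthoff colorimetry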)
Procedure, shortened: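 Cell-free hDIO1 assay, triplicate plates. Absorbance of the Sandell-Kolthoff reaction reports enzyme-liberated iodide; iodinated chemicals or nitrite, iron and thiocyanate may interfere.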

[9] = CCTE_Simmons_MITO_basal_resp_rate: CCTE's HepG2 Seahorse XF Respirometric Screening Assay at Basal Respiratory State, Simmons Lab (AID 2284001); settings: actives raise or lower the signal
Procedure, shortened: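 HepG2 oxygen consumption on Seahorse XF96 after compound injection, 7 concentrations 125 nM–100 uM final, reads every 6 min over 72 min. Triplicate biological replicates; bidirectional fit vs DMSO; fenpyroximate and 2,4-dinitrophenol controls.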

[10] = CCTE_Simmons_MITO_max_resp_rate: CCTE's HepG2 Seahorse XF Respirometric Screening Assay at Maximal Respiratory State [uncoupled], Simmons Lab (AID 2284002); settings: actives raise or lower the signal
Procedure, shortened: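 Maximal respiration in HepG2 cells is recorded as OCR by Seahorse XF following FCCP injection. Compounds span 125 nM–100 uM final; activity is called in either direction against DMSO.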

[11] = CCTE_Simmons_MITO_inhib_resp_rate: CCTE's HepG2 Seahorse XF Respirometric Screening Assay at Inhibited Respiratory State [full ETC block], Simmons Lab (AID 2284006); settings: actives raise or lower the signal
Procedure, shortened: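 Inhibited respiration was taken as HepG2 oxygen consumption after rotenone/antimycin A, which followed test-compound and FCCP injections. Chemicals were tested at seven final concentrations from 125 nM to 100 uM. Activity was fitted bidirectionally relative to DMSO.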

[12] = CCTE_Simmons_MITO_viability: CellTiter-Glo Viability Assessment for CCTE's HepG2 Seahorse XF Respirometric Screening Assay [post-hoc], Simmons Lab (AID 2284007; active = hit-call score of the fitted dose curve at least 0.9, where 1 is the maximum;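 as to AC50: cells exposed to chemical for 90 min before the ATP read; actives lower ATP signal relative to DMSO baseline meaning reduced viability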)
Procedure, shortened: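 HepG2 cells; test chemical 7 conc. (125 nM–100 uM final) × 90 min; then luminescent ATP detection. DMSO vehicle. Positive control dichlone, 8 conc. from 10 nM to 100 uM final. Loss-of-signal endpoint.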

[13] = CCTE_Shafer_MEA_acute_spike_number: CCTE's Neural Acute Assay for Total Number of Spikes, Shafer Lab (AID 2284008);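 as to AC50: curve fitted for decrease in spike count so AC50 reflects inhibitors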
Procedure, shortened: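 Cortical neurons from rat, matured to DIV 13 or 15 on microelectrode arrays, are recorded at 37 C before and during 40-min exposure to 0.03-40 uM compound. Wells need >/= 10 active electrodes.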

[14] = CCTE_Shafer_MEA_acute_firing_rate_mean: CCTE's Neural Acute Assay for Mean Firing Rate, Shafer Lab (AID 2284009);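 also: analyzed for loss of signal so actives lower firing rate relative to DMSO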
Procedure, shortened: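 Rat primary cortical neurons on 48-well MEA plates, dosed at 0.03-40 uM on DIV 13 or 15; 40 min spontaneous activity recorded at 37 C before and after compound. Spike rate per electrode averaged per well, expressed as percent change from baseline.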

[15] = CCTE_Harrill_HTTr_Apoptosis_DMEM_6hr: (Pilot) CCTE's 6-hour Apoptosis Assessment for the High-Throughput Transcriptomics (HTTr) Platform, in MCF-7 cells cultured in DMEM + 10% fetal bovine serum, Harrill Lab (AID 2283981)
Procedure, shortened: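 Caspase-3/7 activation read by high content imaging with CellEvent Caspase 3/7 Green in MCF-7 cells (DMEM + 10% FBS), 6 h after dosing; eight-point dilution series. Bidirectional fitting relative to DMSO baseline.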

[16] = CCTE_Harrill_HTTr_Apoptosis_DMEM_12hr: (Pilot) CCTE's 12-hour Apoptosis Assessment for the High-Throughput Transcriptomics (HTTr) Platform, in MCF-7 cells cultured in DMEM + 10% fetal bovine serum, Harrill Lab (AID 2283982)
Procedure, shortened: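 MCF-7 cells in DMEM + 10% FBS, exposed 12 h to an eight-point dilution series; caspase-3/7 activation imaged with CellEvent Green. Bidirectional fit versus DMSO.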

[17] = CCTE_Harrill_HTTr_Apoptosis_DMEM_24hr: (Pilot) CCTE's 24-hour Apoptosis Assessment for the High-Throughput Transcriptomics (HTTr) Platform, in MCF-7 cells cultured in DMEM + 10% fetal bovine serum, Harrill Lab (AID 2283983)
Procedure, shortened: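 MCF-7 cells in DMEM + 10% FBS, eight-point dilution series, 24 h exposure. Caspase-3/7 activation imaged by high-content imaging with CellEvent Caspase 3/7 Green. Bidirectional curve fitting against DMSO baseline.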

[18] = CCTE_Harrill_HTTr_Apoptosis_PRF_DMEM_6hr: (Pilot) CCTE's 6-hour Apoptosis Assessment for the High-Throughput Transcriptomics (HTTr) Platform, in MCF-7 cells cultured phenol red-free DMEM + 10% charcoal-stripped fetal bovine serum, Harrill Lab (AID 2283984)
Procedure, shortened: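 MCF-7 cells in phenol red-free DMEM + 10% charcoal-stripped FBS, eight-point dilution series, 6 h exposure. Caspase-3/7 activation imaged by high-content imaging with CellEvent Caspase 3/7 Green; bidirectional fit versus DMSO baseline.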

[19] = CCTE_Harrill_HTTr_Apoptosis_PRF_DMEM_12hr: (Pilot) CCTE's 12-hour Apoptosis Assessment for the High-Throughput Transcriptomics (HTTr) Platform, in MCF-7 cells cultured in phenol red-free DMEM + 10% charcoal-stripped fetal bovine serum, Harrill Lab (AID 2283985)
Procedure, shortened: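 MCF-7 cells in phenol red-free DMEM with 10% charcoal-stripped FBS, eight-point dilution series, 12 h exposure. Caspase-3/7 activation imaged by high content imaging with CellEvent Green reagent; bidirectional fit vs DMSO.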

[20] = CCTE_Harrill_HTTr_Apoptosis_PRF_DMEM_24hr: (Pilot) CCTE's 24-hour Apoptosis Assessment for the High-Throughput Transcriptomics (HTTr) Platform, in MCF-7 cells cultured in phenol red-free DMEM + 10% charcoal-stripped fetal bovine serum, Harrill Lab (AID 2283986)
Procedure, shortened: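 MCF-7 cells in phenol red-free DMEM with 10% charcoal-stripped FBS, exposed 24 h across an eight-point dilution series. Caspase-3/7 activation imaged with CellEvent Green by high content imaging; bidirectional fitting against DMSO.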

Measured: AC50

Ratio of Nucleoli Translocation and Cytoplasm, AR (gene 367), sequence (P10275 whole entry, looked up): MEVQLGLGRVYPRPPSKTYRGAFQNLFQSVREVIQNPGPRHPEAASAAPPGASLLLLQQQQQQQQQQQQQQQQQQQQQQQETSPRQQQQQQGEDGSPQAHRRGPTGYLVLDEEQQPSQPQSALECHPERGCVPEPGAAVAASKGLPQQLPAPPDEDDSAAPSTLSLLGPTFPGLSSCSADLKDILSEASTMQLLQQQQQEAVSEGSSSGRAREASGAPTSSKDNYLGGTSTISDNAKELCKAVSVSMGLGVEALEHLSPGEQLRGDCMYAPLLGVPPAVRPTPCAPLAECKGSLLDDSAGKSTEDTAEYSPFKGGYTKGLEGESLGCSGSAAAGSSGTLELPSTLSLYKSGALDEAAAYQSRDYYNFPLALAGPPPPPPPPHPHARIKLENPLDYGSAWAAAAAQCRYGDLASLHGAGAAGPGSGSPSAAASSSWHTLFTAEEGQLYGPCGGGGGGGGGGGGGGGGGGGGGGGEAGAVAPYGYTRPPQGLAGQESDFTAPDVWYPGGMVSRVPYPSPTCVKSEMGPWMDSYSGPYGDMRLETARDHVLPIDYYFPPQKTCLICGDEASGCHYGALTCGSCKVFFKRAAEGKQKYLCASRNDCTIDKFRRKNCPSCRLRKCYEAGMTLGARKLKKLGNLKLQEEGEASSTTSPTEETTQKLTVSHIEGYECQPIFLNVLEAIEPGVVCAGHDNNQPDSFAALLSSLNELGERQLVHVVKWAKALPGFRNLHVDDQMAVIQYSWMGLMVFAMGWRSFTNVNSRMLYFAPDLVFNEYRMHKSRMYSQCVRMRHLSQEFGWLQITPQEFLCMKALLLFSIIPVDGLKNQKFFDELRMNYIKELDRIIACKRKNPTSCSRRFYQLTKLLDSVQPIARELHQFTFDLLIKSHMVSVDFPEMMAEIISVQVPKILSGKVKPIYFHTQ
Nucleoli Translocation, AR (gene 367), sequence (P10275 whole entry, looked up): as above

CC1=C2C[C@H]3[C@@H](CC=C4C[C@@H](O)CC[C@@]43C)[C@@H]2CC[C@]12O[C@@H]1C[C@H](C)CN[C@H]1[C@H]2C
inactive: [1] | [2] | [3] | [4] | [5] | [6] | [7]

CCCCCCCCCC[N+](C)(C)CCCCCCCCCC
inactive: [11] | [5] | [7]
active: [8] 40.7 µM | [9] 8.58 µM | [10] 26.4 µM | [12] 28 µM | [13] 2.81 µM | [14] 2.88 µM

O=C(N[C@H]1CN2CCC1CC2)c1cc2ccoc2cn1
inactive: [1] | [2] | [4] | [13] | [14] | [5] | [6] | [7]

CC(c1ccc(O)cc1)(c1ccc(O)cc1)c1ccc(O)cc1
inactive: [10] | [11] | [12] | [5] | [6]
active: [9] 14.5 µM | [13] 3.97 µM | [14] 3.97 µM

CC(C)C(=O)OCC(C)(C)C(OC(=O)C(C)C)C(C)C (centres undefined)
inactive: [13] | [14]

C=CC(=O)NCNC(=O)C=C
inactive: [1] | [2] | [3] | [4] | [5] | [6]

Oc1ccc(C(c2ccc(O)cc2)(C(F)(F)F)C(F)(F)F)cc1
active: [9] 10.8 µM | [10] 21.6 µM | [13] 3.17 µM | [14] 3.16 µM
inactive: [11] | [5] | [6]

CCC(=O)O[C@H]1CC[C@H]2[C@@H]3CCC4=CC(=O)CC[C@]4(C)[C@H]3CC[C@]12C
inactive: [10] | [11] | [5] | [6]
active: [2] 0.00109 µM | [4] 0.000508 µM

CCNc1nc(NC(C)C)nc(SC)n1
inactive: [1] | [9] | [10] | [11] | [5] | [6]

NS(=O)(=O)C(F)(F)C(F)(F)C(F)(F)C(F)(F)C(F)(F)C(F)(F)C(F)(F)C(F)(F)F
inactive: [3] | [10] | [11] | [12] | [5] | [6]
active: [8] 26.8 µM | [1] 82.7 µM | [2] 30.9 µM | [4] 32 µM | [9] 34.9 µM

CC#Cc1cc(C)nc(Nc2ccccc2)n1
inactive: [5] | [6] | [7]
active: [8] 27 µM | [13] 4.07 µM | [14] 4.06 µM

CC(C)(c1ccccc1)c1ccc(O)cc1
inactive: [15] | [16] | [17] | [18] | [19] | [20] | [11] | [12] | [5] | [6] | [7]
active: [9] 19.9 µM | [10] 37.7 µM
